Source: PubChem (National Center for Advancing Translational Sciences (NCATS))
PNC assembly inh: blocks assembly of the perinucleolar compartment; activity change (PNC), negative = inhibition, % at 10 µM; 140,000 tested, 3.1% active; PC3M PTB-GFP, PNC prevalence imaging, 16 h; active compounds read low;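 active = readout at or below -70, meaning at least 70% loss of cells showing the perinucleolar compartment, a nuclear body marking cancer cells; inconclusive = readout between -30 and a set limit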;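 note: plate controls were DMSO wells for no effect and camptothecin positive control wells for full effect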
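Compounds are pinned in duplicate onto adhered PC3M cells stably expressing GFP-tagged PTB and incubated 16 h at 37 C. Cells are then fixed, nuclei stained with Hoechst, and PNC-positive cells counted.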
ALDH1A1 inh: ALDH1A1 (human) enzyme inhibition; P00352; Purified ALDH1A1, NADH fluorescence, propionaldehyde substrate; Potency, µM (highest dose often 75.3 µM), for inactives: at the top dose activity, negative = inhibition, usual class: inhibitors; 220,000 tested, 7.3% active;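 note: potency is the fitted concentration of half-maximal effect; plate controls were no enzyme wells and a reference inhibitor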
Lamin A splicing: modulators of lamin A splicing; HeLa LMNA splicing GFP/RFP minigene ratio, 48 h; Potency, µM (doses to about 46.1 µM), without a hit: top-dose ratio change, negative = inhibition, hits mostly inhibitors; 200,000 tested, 0.01% active; AID 1487; active = well fitted inhibition curve with a large enough effect in the signal ratio, with a control signal flat, not every such curve was filed as active; inconclusive = small, poorly fitted or top-dose-only effect, or effect the other way, or a change in a side signal; the % refers to the signal ratio; note: potency is the fitted concentration of half-maximal effect
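S3 HeLa stable clones carrying a lamin A-EGFP splicing minigene plus DsRed2 were seeded at 600 cells/well in Opti-MEM with 2% FBS, pin-dosed and incubated 48 h at 37°C. Acumen cytometry (488 nm) gave the GFP/RFP total-intensity ratio.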
KinaseGlo FLuc: blocks Kinase-Glo luciferase, a counter-screen artifact; AID 1379; Potency, µM (titrated, usually from 38.3 µM), without a hit: top-dose activity change, negative = inhibition, hits mostly inhibitors; Kinase-Glo luciferase, ATP luminescence, 8 min; 200,000 tested, 0.28% active; Q27757; active = well fitted inhibition curve with a large enough effect; inconclusive = small, poorly fitted or top-dose-only effect; note: potency is the fitted concentration of half-maximal effect; nearly all actives have a fitted effect of over 60% in size
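Compound is pinned into ATP-containing buffer (10 uM ATP, imidazole pH 7.2, 7 mM MgCl2). Kinase-Glo luciferase reagent is then added. Light output is recorded following an 8-min room-temperature incubation.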
HPGD block: inhibitors of human 15-hydroxyprostaglandin dehydrogenase (HPGD); P15428; Potency, µM, for the others: at the top dose activity change, negative = inhibition, usual class: inhibitors; AID 894; purified HPGD, NADH fluorescence kinetic, PGE2 substrate; 150,000 tested, 4.3% active; note: potency is the fitted concentration of half-maximal effect
Target sequence (P15428 whole entry, looked up): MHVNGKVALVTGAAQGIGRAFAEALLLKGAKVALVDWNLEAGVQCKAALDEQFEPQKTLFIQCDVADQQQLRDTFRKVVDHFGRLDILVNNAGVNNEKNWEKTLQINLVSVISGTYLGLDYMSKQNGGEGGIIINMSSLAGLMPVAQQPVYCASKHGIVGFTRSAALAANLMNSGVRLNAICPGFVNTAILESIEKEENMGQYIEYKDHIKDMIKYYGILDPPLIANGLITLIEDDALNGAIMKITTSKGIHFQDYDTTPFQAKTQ
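NADH formation kinetics: reaction with 30 uM PGE2 and 1 mM NAD+ (final), 20 nM enzyme, Tris-HCl pH 8 with Tween 20, after 15 min compound preincubation at room temperature. Fluorescence change, last versus first of five reads.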
The depositor's hits bear a star; ? = inconclusive; · = no result shown; [ ] = dose if it differs, or a comment. An excerpt weighted towards active compounds, which were near 10% of everything screened. Unless noted, calls come from the whole dose curve; as a rule, active = well fitted inhibition curve with a large enough effect (not every such curve was filed as active); inconclusive = small, poorly fitted or top-dose-only effect, or another doubt; inactive = no such curve, though single readings can be large or run the other way. Unless noted, % is set by controls: 0 for no effect and ±100 for the full control effect.

SMILES	PNC assembly inh	ALDH1A1 inh	Lamin A splicing	KinaseGlo FLuc	HPGD block
COc1cc(/C=C(\NC(C)=O)C(=O)Nc2ccc(NC(C)=O)cc2)ccc1OC(C)=O	27.1	0.251µM*	-10.5%	-0.2%	-11.8%
O=C(N/N=C/c1ccc(Br)s1)c1c[nH]c2ccccc12	?	-1.2%	-4.2%	-0.7%	-11.6%
COc1ccc(NC(=O)c2ccc(-c3ccc([N+](=O)[O-])cc3)o2)cc1	·	2.24µM*	?	10.8%	·
C[C@](O)(c1ccccc1)c1nccc2ccccc12	·	8.9%[13.5 µM]	·	-6.2%[7.66 µM]	-7.3%
O=C1CSc2ccc(C(=O)Nc3cccc(S(=O)(=O)Nc4ccc(Br)cc4)c3)cc2N1	·	10µM*	?	-0.3%	·
O=C(CN1CCOCC1)Nc1ccc(Oc2ccc(NC(=O)CN3CCOCC3)cc2)cc1	5.0	17.8µM*	10.0%	1.5%	?
COC(=O)N1[C@H](C)C=C[C@]1(Cc1ccccc1)C(=O)NCc1ccccn1	·	?	·	-8.9%	-6.5%
Cc1cc(O)cc(O)c1C(=O)OC1(C)C(=O)C=C2C=C(/C=C/CO)OC=C2C1=O (stereo not drawn)	·	22.4µM*	·	-1.3%	-9.7%
COc1ccc(NC(=O)C2CCN(S(=O)(=O)c3ccc4[nH]c(=O)ccc4c3)CC2)c(OC)c1	·	·	0.5%[46 µM]	·	·
O=[N+]([O-])c1ccc2c(c1)c(S(=O)(=O)O)cc1nonc12	·	16.3%[13.5 µM]	·	-8.0%[7.66 µM]	-14.6%
Cc1ccc2c(c1)C1CCCC3C1N2CC(=O)N3Cc1ccccc1 (stereo not drawn)	?	22.4µM*	-1.6%	-0.4%	-23.4%
CCCc1nc2ccccc2c(=O)n1/N=C/c1ccc(O)cc1	-6.1	-8.1%	?	1.6%	-13.4%
O=C(OCC(=O)N1CCN(c2ccccc2)CC1)c1ccco1	45.4	2.24µM*	1.4%	-1.3%	-14.1%
O=C(O)CN(CCN(CC(=O)O)CC(=O)O)CC(=O)O.[Mn]	·	2.6%[13.5 µM]	·	-0.8%[7.66 µM]	-2.7%
Cc1cc(C(=O)Nc2sc3c(c2C#N)CCCC3)no1	-12.8	11.2µM*	-15.7%	-1.5%	28.2µM*
O=C(Nc1nc2ccc(S(=O)(=O)N3CCCC3)cc2s1)C1CCCCC1	-107.6*	8.91µM*	?	-4.8%	20µM*
NC(=S)NNc1c(F)c(F)c(F)c(F)c1F	·	8.91µM*	14.8%[46 µM]	-1.1%	·
Cc1ccc(C)n1-c1ccc(C(=O)NN)s1	·	14.1µM*	-10.9%[46 µM]	2.3%	·
COc1ccc(OCC(=O)Nc2nc(-c3ccc(Br)cc3)ns2)cc1	·	·	-9.0%[46 µM]	·	·
O=C(Nc1nccs1)C1CCCN1S(=O)(=O)c1ccc(Cl)cc1 (stereo not drawn)	?	17.8µM*	10.0%	7.0%	-19.2%
Cc1ccc2nc(NC(=O)c3ccc4ncsc4c3)sc2c1	30.8	?	-4.4%	2.0%	?
CCN(CC)S(=O)(=O)c1ccc(N2CCCC2)c(NC(=O)c2ccc(OC)cc2OC)c1	·	?	·	-1.0%	·
COc1cccc2cc(C(=O)N3C(C)CCCC3C)c(=O)oc12 (stereo not drawn)	19.2	-8.1%	-7.8%	-2.3%	28.2µM*
O=C1/C(=C\c2ccc(-c3ccccc3Cl)o2)SC(=S)N1CC1CCCO1 (stereo not drawn)	-16.3	1.41µM*	-7.0%	-0.5%	-19.5%
O=C(CSc1nnnn1-c1ccccc1)NC1CCCc2ccccc21 (stereo not drawn)	27.5	10µM*	-0.5%	·	·
CC(=O)c1ccc(N2CCN(c3ccc(C(N)=O)cc3[N+](=O)[O-])CC2)cc1	·	4.4%	·	1.2%	·
CCCCn1c(CN2CCN(c3cccc(Cl)c3)CC2)nc2c1c(=O)n(C)c(=O)n2C	-12.3	15.8µM*	?	-1.2%	-20.5%
Cc1cccc(N2C(=O)/C(=C\c3ccc(OC(F)F)cc3)c3ccccc3C2=O)c1	-12.7	?	-7.7%	-1.6%	10µM*
CCOC(=O)C1CCN(C(=O)COc2cccc(C)c2)CC1	-84.8*	-5.7%	-13.3%	-2.9%	-10.8%
COc1ccccc1N1CCN(C/C(O)=C(\C#N)c2nc(-c3ccccc3)cs2)CC1	19.6	11.2µM*	9.8%	-6.7%	-20.8%
